PubChem BioAssay (NCI)
Compounds without any hit were thinned out: in the full panel of roughly 83,000, 20% have a hit.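 Single-concentration screen, 48 h exposure, 96-well plates. Endpoint: percent growth. Below 10 = active.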 A number with no mark means an inactive call. Calls of active or inactive are those of the source.

How the values were obtained:
Assay in all cases: NCI-60 one-dose screen, 48 h (100 = growth as untreated, 0 = no growth, -100 = all killed)
Conditions in all cases: 10 µM unless noted
[1] = test system: NCI-H23 lung
[2] = test system: NCI-H226 lung
[3] = test system: NCI-H322M lung
[4] = test system: HOP-62 NSCLC
[5] = test system: HOP-92 NSCLC
[6] = test system: NCI-H522 lung
[7] = test system: A549/ATCC NSCLC
[8] = test system: 786-0 renal
[9] = test system: COLO 205 colon
[10] = test system: NCI-H460 lung

SMILES	growth [1]	growth [2]	growth [3]	growth [4]	growth [5]	growth [6]	growth [7]	growth [8]	growth [9]	growth [10]
Cc1c2cnccc2c(C)c2c1c1cc(CO)ccc1n2C	-46.1% (active)	-68.5% (active)	-40.2% (active)	-48.8% (active)	-20% (active)	-72.6% (active)	-28.2% (active)	-13.1% (active)	-51.2% (active)	–
N=C(N)c1ccc(OCCSCCOc2ccc(C(=N)N)cc2)cc1	36.2%	58.8%	78.3%	72.5%	79.2%	48.5%	57.4%	80.2%	79.5%	–
COC1C(O)CC(OC2CC(OC3CC(O[C@@H]4C(=O)c5c(cc6cc(OC7CC(OC8CC(O)C(O)C(C)O8)C(O)C(C)O7)c(C)c(O)c6c5O)CC4[C@H](OC)[C@@H](O)C(C)=O)OC(C)C3O)OC(C)C2O)OC1C (some centres undefined)	-12.1% (active)	-16.6% (active)	4.31% (active)	-3.94% (active)	5.01% (active)	-26.4% (active)	3.44% (active)	8.03% (active)	-21.3% (active)	–
C[C@@H]1CN(c2cnc(C(=O)Nc3cc(F)cc4cccnc34)cn2)C[C@H](C)N1	63%	44.8%	93.1%	83.8%	46%	–	94.6%	60.6%	13%	88.9%
O=C(Nc1cccnc1Nc1ccccc1)c1cn(Cc2cccc(Oc3ccccc3)c2)nn1	68.3%	64.7%	71.8%	78.6%	71.2%	61.3%	57.9%	56.7%	107%	–
CC1(C)CC(=O)C2=C(C1)C(c1ccc(Cl)cc1)n1ncc(C#N)c1N2 (centres undefined)	99.6%	94.8%	90.9%	104%	99.3%	85.7%	101%	98.9%	109%	–
COc1cc(/C=C/c2cc(/C=C/c3ccc(O)c(OC)c3)n(C(=O)Nc3ccc(Cl)cc3)n2)ccc1O	3.16% (active)	5.73% (active)	22.1%	17.1%	-4.7% (active)	–	4.03% (active)	-2.2% (active)	7.57% (active)	9.41% (active)
C#COc1cccc(Nc2ncnc3cc(NC(=O)[C@H](C)Cl)ccc23)c1	18.5% [6.25 µM]	41.7% [6.25 µM]	30% [6.25 µM]	7.33% [6.25 µM] (active)	81.5% [6.25 µM]	–	2.95% [6.25 µM] (active)	14.2% [6.25 µM]	12.2% [6.25 µM]	3.29% [6.25 µM] (active)
CC12OC(CC(O)C1O)n1c3ccccc3c3c4c(c5c6ccccc6n2c5c31)C(=O)N(CCN1CCCC1)C4=O (centres undefined)	14.3%	2.49% (active)	28.5%	2.4% (active)	34.1%	–	1.98% (active)	14.5%	14.4%	-17.3% (active)
Cc1ccc2c(/C=C/C(=O)c3cc(CN4CCOCC4)c(O)c4nc(C)ccc34)cc(CN3CCOCC3)c(O)c2n1	-2.24% (active)	-13% (active)	17%	-7.03% (active)	30.9%	–	11.3%	-31.9% (active)	-25.8% (active)	7.83% (active)
O=CN1N=C(c2cccc(Nc3ccnc4cc(Cl)ccc34)c2)CC1c1ccc(Cl)cc1 (centres undefined)	1.81% (active)	59.4%	59.6%	24.2%	21.9%	–	34.3%	28.8%	-9.28% (active)	19.3%
CCn1cc(C(=O)O)c(=O)c2cc(F)c(N3CCN(CC(=O)Nc4ccccc4)C(C)C3)c(F)c21 (centres undefined)	91.3%	100%	85.7%	–	97%	92.5%	97.9%	92.5%	106%	99.2%
CCn1cc(Cc2cc(C(=O)Nc3cc4cc(OC)c(OC)cc4c(C)n3)ccc2Cl)cn1	52%	30.8%	102%	–	47.1%	17.6%	38.9%	51.7%	46.4%	76.3%
COc1ccc(C/C(C)=C(\c2ccc(O)cc2)c2ccc(OCCN3CCCCC3)cc2)cc1	90.1%	103%	93.8%	–	72.3%	87.7%	79.2%	76.8%	89.4%	72.6%
Nc1ncnc2c1N=C(c1ccc(F)cc1)CC(c1cccc(Nc3ccnc4cc(Cl)ccc34)c1)N2 (centres undefined)	77.9%	91.5%	89.6%	–	67.8%	99.7%	83.5%	61.9%	49.8%	81.3%
CC(C)Cc1nc(Nc2ccccc2)[nH]c(=O)c1C#N	33.8%	58.1%	61%	–	-14% (active)	–	57.3%	72.6%	49.7%	59.8%
COc1ccc(C2C3=C(COC3=O)N(CCO)c3cc4c(cc32)OCO4)cc1OC (centres undefined)	73.6%	115%	104%	70.6%	68.7%	–	90.7%	84%	83.6%	–
O=Nc1ccc(NC(=O)Nc2ccc([N+](=O)[O-])cc2)cc1	87.5%	99.6%	103%	–	56.5%	78.8%	95.6%	86.5%	116%	91.5%
COC(=O)c1c2c(c(C)[n+]([O-])c1C)C(=O)C(NCc1ccccc1)=CC2=O	9.17% (active)	73.3%	7.15% (active)	–	71.1%	28.8%	13.7%	60%	-9.35% (active)	11%
O=C1CCCCN1c1ccc(C2=NCCCN2)cc1	99.2%	101%	92.3%	–	117%	79.1%	97%	95%	104%	94.9%
CC/C(=C(\c1ccc(Cl)cc1)c1ccc(OCCN2CCCCC2)cc1)c1ccc(O)cc1	47.6%	78.6%	70.1%	–	49.9%	58.1%	32.5%	-54.9% (active)	-73.5% (active)	–
CCN(CC)CCCNc1cc(OC)c(OC)c2cccnc12	7.1% (active)	110%	85.1%	–	84.7%	20.9%	56.4%	43.4%	98.4%	23.4%
CSc1ccc2c3c(n(C[C@H](O)CO)c(=O)c2c1)-c1ccccc1C3=O	38.1%	12.8%	74.3%	–	106%	43.7%	14.5%	27%	54.2%	6.06% (active)
O=C(NN1C(=O)CSC1c1cccc([N+](=O)[O-])c1)c1ccc(NC(=O)c2ccccn2)cc1 (centres undefined)	94.4%	106%	90.5%	95.4%	104%	–	100%	96.9%	103%	–
CCNC(=O)N1CCc2c(Br)c3c(c(OC)c2C1Cc1ccc(OC)cc1)OCO3 (centres undefined)	60.8%	70.8%	52.9%	–	40.6%	25.5%	34.2%	31.2%	3.06% (active)	15.2%
COc1cc2c3c(c4c5ccccc5[nH]c4c2c(OC)c1OC)C(=O)N(CCN1CCCCC1)C3=O	17.5%	28.2%	32%	–	48.7%	36.3%	-63.3% (active)	-85.9% (active)	28.3%	–
